D1 ag = Allosteric Agonists of the Human D1 Dopamine Receptor: qHTS. AID 504660, 2011. D(1A) dopamine receptor (Homo sapiens), P21728. HEK293 T-REx D1 cells, calcium flux, agonist mode. activation, % at 2 µM. 1% of 360,000 active; also: 0% is about no effect
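Agonism was scored from calcium flux recorded over 180 s (1 read/s) after pintool compound addition, following a 10-cycle baseline. Cells were inducible force-coupled HEK293 TREx D1, plated overnight at 30 C and loaded with no-wash calcium dye.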
TRHR enhancer = qHTS for Small Molecule Agonists and Allosteric Enhancers of Human TRH Receptor: Primary Screen for Enhancers; TRHR cells, fluo-8 calcium fluorescence, EC20 TRH enhancement; enhancement, % at 2 µM; 0.66% of 360,000 active; AID 493056, 2011; in the data active = enhancement above about 30%; also: 0% is about no effect
Target sequence (P34981 whole entry, looked up): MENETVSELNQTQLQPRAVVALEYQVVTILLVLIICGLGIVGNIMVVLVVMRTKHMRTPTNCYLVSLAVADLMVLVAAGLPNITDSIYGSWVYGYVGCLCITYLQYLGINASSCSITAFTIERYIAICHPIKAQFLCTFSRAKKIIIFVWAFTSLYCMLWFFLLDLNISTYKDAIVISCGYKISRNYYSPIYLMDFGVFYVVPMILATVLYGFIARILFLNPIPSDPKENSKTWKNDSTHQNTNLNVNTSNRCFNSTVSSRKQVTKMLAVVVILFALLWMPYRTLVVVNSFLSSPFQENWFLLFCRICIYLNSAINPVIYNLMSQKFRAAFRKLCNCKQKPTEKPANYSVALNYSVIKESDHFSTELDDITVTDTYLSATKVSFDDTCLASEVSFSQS
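Enhancer read-out: after compound pinning and an initial kinetic agonist-mode read, an EC20 of TRH (10 nM final) was injected and fluo-8 calcium signal (Ex 480/Em 530) followed at 1 s/cycle for 100 cycles in TRHR-expressing cells.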
TRHR agonist = qHTS for Small Molecule Agonists and Allosteric Enhancers of Human TRH Receptor: Primary Screen for Agonists; activation, % at 2 µM; 0.18% of 360,000 active; AID 493084, 2011; Thyrotropin-releasing hormone receptor (Homo sapiens), P34981; TRHR cells, calcium flux fluo-8, FDSS agonist mode; also: 0% is about no effect
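Read-out: compound-evoked intracellular calcium rise in TRHR cells, fluo-8 dye, kinetic FDSS fluorescence at 1 s/cycle following a 10-cycle baseline. Cells cultured overnight before dye loading (30 min–1.5 h, RT).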
D1 potentiator = Potentiators of Human D1 Dopamine Receptor: qHTS; HEK293 TREx D1 cells, calcium flux, dopamine EC20 potentiation; 0.036% of 360,000 active; potentiation, % at 10 µM; AID 504651, 2011; in the data active = potentiation above about 30%; also: 0% is about no effect
D1 antagonist = Antagonist of Human D 1 Dopamine Receptor: qHTS | D(1A) dopamine receptor (Homo sapiens), P21728 | HEK293 TREx D1 cells, calcium flux, dopamine EC80; active compounds read low | 3.2% of 360,000 active | activity change, negative = inhibition, % at 10 µM; in the data active = activity change below about -30%; also: % is scaled to controls: 0 for no effect and ±100 for the full control effect
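Tetracycline-induced HEK293 Trex D1 cells, force-coupled to calcium, dye-loaded; compounds added and read 180 s, then EC80 dopamine added and calcium flux tracked kinetically another 180 s.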
Starred values were filed as active, the others as inactive; x = not tested or not shown. Compounds with a hit are over-represented: about 4.6% of the library has one in this group of screens. Rule as the data show it, unless noted: active = activation above about 30%; inactive = the rest.

SMILES | D1 ag | TRHR enhancer | TRHR agonist | D1 potentiator | D1 antagonist
CCS(=O)(=O)c1nn2c(N)c(/C=C3/C=CC(=O)C(OC)=C3)c(=O)nc2s1 | 31* | 7 | 15 | -3 | 13
Cc1cccc(N2CCN(C(=S)Nc3ccc4nc(N5CCN(C)CC5)cc(C)c4c3)CC2C)c1 (stereo unspecified) | 3 | -1 | 1 | -6 | -73*
COC1=CC(=Cc2c(N)n3nc(CC(=O)N4CCCCC4)sc3nc2=O)C=C(OC)C1=O | 62* | 22 | 138* | 1 | 9
Cc1cc(NC(=O)Nc2ccc(Cl)c(Cl)c2)n(-c2ccccc2)n1 | 21 | -6 | 1 | 0 | -44*
Cc1cc(C)cc(NC(=O)C(=O)NCC(c2cccnc2)N2CCc3ccccc32)c1 (stereo unspecified) | 1 | -3 | 0 | -4 | -25
O=C(c1ccc(COc2ccccc2Cl)o1)N1CCN(Cc2ccc3c(c2)OCO3)CC1 | 2 | 8 | 0 | -2 | 9
COCC1CCCN(Cc2cn(-c3ccccc3F)nc2-c2cc(C)sc2C)C1 (stereo unspecified) | 2 | 32* | 1 | 1 | 8
COc1ccc(-c2cc(C(F)(F)F)nc(NCc3ccccc3)n2)cc1 | 31* | -1 | 3 | 3 | 0
Cc1ccccc1Oc1ccccc1N | 0 | 2 | 0 | -5 | -31*
CC(C)CCn1c(=O)c2sccc2n2c(CCCC(=O)N3CCC(N4CCCCC4)CC3)nnc12 | 0 | 1 | 0 | -6 | -45*
O=C(CCc1nc(-c2ccccc2F)no1)NC1CCN(Cc2ccccc2)CC1 | 31* | 4 | 0 | -6 | -30*
CC(=O)c1ccc(C(=O)N2CCc3c([nH]c4ccccc34)C2c2ccccn2)s1 (stereo unspecified) | 1 | -2 | -1 | -2 | -31*
C#CCOCCOCCOCCNc1nc(N2CCN(C(=O)CCCCCCCCCCNC(=O)[C@@H](CCC(=O)O)n3cc(CCCCCN)nn3)CC2)nc(N2CCN(C(=O)CCCCCCCCCCNC(=O)[C@H](CO)n3cc(CCCCCN)nn3)CC2)n1 | 45* | 0 | 1 | -4 | -4
O=C(NCCc1ccccc1Cl)C1CCC(=O)N(C2CCCCCC2)C1 (stereo unspecified) | 0 | 4 | 0 | 1 | 15
CNc1cccc2c1C(=O)c1ccccc1C2=O | 0 | -8 | 0 | 5 | -4
CCOc1ccc2nc(C)cc(Nc3ccccc3OCC)c2c1 | 25 | 11 | -1 | -1 | -49*
COC(=O)c1cc(S(=O)(=O)N2CCCC(C)C2)cn1C (stereo unspecified) | 2 | -2 | 0 | -1 | -8
COc1cccc(C(=O)Nc2cccc(-c3cn4ccsc4n3)c2)c1OC | 0 | 3 | 0 | 2 | -4
COc1ccccc1NC(=O)Cn1cc(C(=O)c2ccncc2)c(=O)c2cc(C)ccc21 | 3 | -2 | 0 | -2 | 4
OCCN1CCN(CCCN2c3ccccc3Sc3ccc(Cl)cc32)CC1 | 12 | 1 | 2 | -6 | -83*
COc1ccc2[nH]c3c(=O)n(CCCCC(=O)N4CCC(C(N)=O)CC4)c(=S)[nH]c3c2c1 | 2 | -1 | 0 | 0 | -36*
COc1ccc(-n2ncc3c2ncn2nc(Cc4ccccc4)nc32)cc1 | 2 | 2 | 0 | 0 | -34*
Cc1cc(C)nc(/N=C(\N)Nc2cccc(OCc3ccccc3)c2)n1 | 66* | -20 | 25 | -15 | -55*
CC1CCN(CCOCCOc2ccc(Br)cc2Cl)CC1 | 13 | -3 | 1 | -18 | -33*
Cn1c(=O)c2cc(C(=O)NCCCN3CCN(c4cccc(Cl)c4)CC3)sc2c2ccccc21 | 0 | 2 | 0 | -3 | -45*
SMILES | D1 ag | TRHR enhancer | TRHR agonist | D1 potentiator | D1 antagonist
Cc1ccc(NS(=O)(=O)c2ccc(-c3cnc(C4CC4)o3)cc2)cc1 | 8 | -2 | 1 | -3 | -18
C/C(=N\NC(=O)CSCc1ccccc1Cl)c1cc(O)ccc1O | 5 | -1 | 1 | -9 | -37*
CCOC(=O)c1c(NC(=O)c2c(-c3ccccc3)noc2C)sc(C)c1-c1ccccc1 | 3 | 1 | 0 | 0 | 6
CC(=O)N1CCCc2ccc(NS(=O)(=O)c3ccc(C)cc3)cc21 | 18 | 7 | 0 | -2 | 0
Cc1ccc(-n2nc(-c3ccc(N)cc3)cc2N)cc1 | 0 | 0 | 0 | 0 | -7
Cn1c(SCC(=O)NC2CC2)nnc1-c1ccc(Cl)cc1 | 1 | -5 | -1 | -11 | -4
C=CCN(c1ccccc1)S(=O)(=O)c1cccc(C(=O)OCC(=O)NCCOC)c1 | 1 | 9 | 0 | 0 | 8
Cc1ccc(-n2nnnc2CNC(=O)C(C)C)cc1C | -1 | -1 | 0 | -2 | -3
O=C(O)/C=C\C(=O)Nc1ccc(Oc2ccccc2)cc1 | 0 | 6 | 0 | -6 | -63*
Cc1ccccc1NC(=O)Cn1c(CCC(=O)O)ccc1-c1cccs1 | 4 | 3 | 0 | -6 | -42*
Cc1ccc(N(CC(=O)N2CCN(c3cc(Cl)ccc3C)CC2)S(=O)(=O)c2c(C)noc2C)cc1 | 2 | -1 | 1 | 0 | -3
CCOc1nc(NCCC2=CCCCC2)nc(N2CCOCC2)n1 | 0 | 14 | 0 | -3 | 9
CCOc1ccc(-n2cc(-c3ccccc3)c3c(N4CCN(c5ccccc5OC)CC4)ncnc32)cc1 | -2 | -6 | 0 | -1 | -32*
COc1ccc(C2CC(c3ccccc3)=NN2c2ccc(Cl)c(C(=O)O)c2)cc1 (stereo unspecified) | 8 | 7 | 0 | 0 | -5
COC(=O)C(NC(=O)C(C)NC(=O)OCc1ccccc1)C(C)C (stereo unspecified) | 1 | -4 | 0 | -3 | 14
Cc1cc(=O)oc2cc(OCC(=O)N3CCCc4ccccc43)ccc12 | 2 | -10 | -3 | -8 | -35*
Cn1cccc1C(=O)NNC(=O)COc1ccccc1F | 0 | -3 | 0 | -7 | -47*
COCCCNC(=O)CSc1nc2c(sc3ccccc32)c(=O)n1CCCC(=O)NCCOC | 2 | -2 | 0 | 4 | -5
COC(=O)CNC(=O)c1cccc(Cl)c1 | 4 | -3 | 0 | -4 | -32*

Screening results as filed in PubChem BioAssay.
